Screening results as filed in PubChem BioAssay.
ugtP null kill = growth inhibition of ugtP-null S. aureus, primary screen, RN4220 ugtP deletion, OD600; hit rate 0.54% among 330,000; 16 h; growth inhibition, % (test concentration not listed); in the data active means growth inhibition above about 68%;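 further: plate controls were untreated wells for no effect and antibiotic for full effect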
PfHsp40 yeast = rescue of yeast from PfHsp40 toxicity, primary screen, S. cerevisiae, ATP luminescence; S. cerevisiae expressing PfHsp40, growth rescue; growth rescue, % at 12.5 µM; hit rate 0.68% among 340,000; AID 504582, 2011; in the data active means growth rescue above about 28%, passing the limit was not always enough;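 further: yeast W303a lacking pdr1 and pdr3 grown in galactose medium; growth measured after three days at 30 °C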
PrPC TRFRET = inhibitors of human cell surface prion protein PrPC, primary screen, cell-based, TR-FRET | TR-FRET read-out | inhibition, % at 13.8 µM | hit rate 0.43% among 370,000 | AID 720596, 2013; in the data active means inhibition above about 24%; further: 0% = median of the test wells and 100% = reference compound wells
VHR inh abs = VHR1 phosphatase inhibitors, primary screen, biochemical, absorbance, uHTS; Dual specificity protein phosphatase 3 (Homo sapiens), P51452; recombinant VHR phosphatase, pNPP absorbance; inhibition, % at 13.3 µM; hit rate 0.52% among 290,000; AID 1654, 2009; in the data active means inhibition above about 50%
Sa RN4220 lethal = growth inhibition of S. aureus RN4220, primary screen, OD600; 16 h; inhibition, % (no concentration beside the values); hit rate 0.33% among 330,000; AID 1259311, 2017; in the data active means inhibition above about 85%;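 further: plate controls were untreated cells for no effect and reference antibiotic for full effect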
PrPC confirm = confirmation of inhibitors of cell surface human prion protein, confirmation, cell-based, TR-FRET; shares compounds with PrPC TRFRET; cell surface PrPC level; inhibition, % at 13.8 µM; hit rate 65% among 1,500; AID 743200, 2013; in the data active means inhibition above about 25%
LD9 cytotox = cytotoxicity in LD9 cells, cytotoxicity control for cell surface PrPc inhibitor project, cell-based, luminescence, high throughput; luminescence viability; hit rate 29% among 1,500; inhibition, % at 13.8 µM; shares compounds with PrPC TRFRET; AID 743201, 2013; in the data active means inhibition above about 9.5%
Numbers without * were called inactive; . = no result shown. Rows were chosen to be rich in hits. Some 1.8% of all compounds tested hit in one or more screens of this group.

SMILES	ugtP null kill	PfHsp40 yeast	PrPC TRFRET	VHR inh abs	Sa RN4220 lethal	PrPC confirm	LD9 cytotox
CCc1ccccc1NC(=O)C1CCCN(S(=O)(=O)c2ccc3c(c2)CC(C)N3C(C)=O)C1 (stereo not given)	8	-1	31*	-2	5	16	-3
O=C1C(Cc2ccccc2)NCCCCC(c2ccco2)N1Cc1ccccc1 (stereo not given)	12	.	.	.	10	.	.
O=C(NC1CC1)C1=CC(C2CC2)CC(OCc2ccc(CO)cc2)O1 (stereo not given)	2	.	.	.	6	.	.
COc1ccc(CNC(=O)c2cccc3c(-c4cccc(C(N)=O)c4)coc23)cc1OC	.	.	37*	.	.	25*	28*
COCCCN1C(=O)C(=O)/C(=C(/O)c2ccc(OCC(C)C)cc2C)C1c1cccnc1 (stereo not given)	-3	2	26*	-5	3	36*	-8
COc1ccc(OC)c(/C=C/c2ccc3cccc(O)c3n2)c1	.	14	-28	31	.	.	.
CC(=O)n1cc(C2C=C(C(=O)NCc3ccccc3)OC(OCc3ccc(CO)cc3)C2)c2ccccc21 (stereo not given)	5	.	.	.	5	.	.
CCOC(=O)c1sc(NC(=S)NC(=O)C2CCCC2)cc1C	-10	-1	26*	18	1	56*	-6
CCc1cc2c(=O)c(-c3ccc4c(c3)OCCO4)c(C)oc2cc1OS(C)(=O)=O	4	-1	31*	18	4	40*	5
CCN1CC2C3C(=O)N(Cc4ccccc4)C(=O)C3[C@](Cc3ccccc3)(C1=O)N2C(=O)c1ccccc1 (stereo not given in full)	-6	.	.	.	3	.	.
Cc1ccsc1C=NNC(=O)c1ccc2c(c1)OCCO2	1	.	.	.	11	.	.
CCN1C(=O)C2C(c3ccc(-c4ccc(F)cc4)cc3)N[C@@](CC(C)C)(C(=O)OC)C2C1=O (stereo not given in full)	25	.	.	.	-5	.	.
COC(=O)CSc1nc(C(C)C)nc2ccccc12	8	-1	121*	25	7	123*	-4
CC1(Cc2ccc(OC(F)(F)F)cc2)C(=O)Nc2ccc(S(=O)(=O)NC3CCCCC3)cc21 (stereo not given)	.	.	36*	.	.	30*	11*
c1ccc(Cn2nnnc2C(c2cccs2)N2CCc3ccccc3C2)cc1 (stereo not given)	-6	1	.	20	3	.	.
CCc1nc(SCC(=O)NNC(=O)c2ccc(OC)cc2)c2ccccc2n1	5	-2	109*	8	3	116*	-10
CC1CN(C(C)CO)C(=O)c2cc(NC(=O)c3ccncc3)ccc2OC1CN(C)S(C)(=O)=O (stereo not given)	3	.	.	.	7	.	.
COc1ccc(-n2cccc2C=C2C(=N)N3N=C(C(C)C)SC3=NC2=O)cc1	-2	.	.	.	8	.	.
c1csc(CNc2nc(NCC3CCCCC3)c3sccc3n2)c1	.	.	26*	.	.	26*	14*
N#CCC(c1ccccc1)N1CCN(Cc2ccccc2)CCC1=O (stereo not given)	-7	.	.	.	6	.	.
CCOC(=O)CSc1nc(C2CC2)nc2ccccc12	5	1	25*	17	18	43*	-3
CCSc1ccc(C2C3C(=O)N(CC)C(=O)C3[C@]3(C(=O)OC)CCCN23)cc1 (stereo not given in full)	-10	.	.	.	4	.	.
O=C(Nc1nnc(C2=COCCO2)o1)c1ccc(F)cc1	-5	-1	-3	-2	16	.	.
Cc1ccc(S(=O)(=O)N2CCCCC2)cc1NC(=O)CSc1ncnc2ccccc12	-6	0	63*	8	-2	71*	-15
O=[N+]([O-])c1ccc(OS(=O)(=O)Cc2ccccc2)cc1	-3	1	-7	8	5	.	.
SMILES	ugtP null kill	PfHsp40 yeast	PrPC TRFRET	VHR inh abs	Sa RN4220 lethal	PrPC confirm	LD9 cytotox
COc1ccc(Br)cc1C(C[N+](=O)[O-])c1c(N)n(C)c(=O)n(C)c1=O (stereo not given)	-14	2	68*	-15	21	38*	33*
CC1CCC/C=C/C2CC(O)CC2C(O)/C=C/C(=O)O1 (stereo not given)	.	4	89*	20	.	95*	7
c1ccc(Nc2nc(NCc3ccco3)c3ccccc3n2)cc1	-47	8	28*	29	-10	35*	15*
COC(=O)COc1ccc(Cl)cc1C1Nc2ccccc2C(=O)N1c1ccc(OC)cc1 (stereo not given)	-15	-1	-7	20	-10	.	.
CCCCCCC(=O)N1CCN(c2cc3c(cc2F)c(=O)c(C(=O)O)cn3CC)CC1	.	3	2	.	.	.	.
Cc1cc2ccccc2n1CCNC(=O)C1CCCC1	-2	-1	40*	24	0	4	1
COc1ccc(C(=O)NN=Cc2cc3ccccc3[nH]c2=S)cc1	5	.	.	.	3	.	.
O=C(Nc1nccs1)c1ccc(COc2ccccc2Br)o1	8	1	26*	-8	23	22	5
CCOC(=O)c1ccc2nc(NC(=O)c3ccco3)sc2c1	-8	0	-4	4	-2	.	.
Nc1nc(-c2cccs2)c(-c2cccs2)s1	33	-1	25*	6	4	20	-1
C=C1CCN(C(Cc2ccccc2)C(=O)NCCCc2ccccc2)S(=O)(=O)c2ccccc21 (stereo not given)	8	.	.	.	5	.	.
COc1ccc(-c2csc(N(Cc3ccco3)C(=O)c3cccs3)n2)cc1	16	3	6	-7	-6	.	.
O=c1c(Br)c(Br)cnn1-c1ccccc1	0	2	33*	9	17	80*	98*
Cc1ccc(NC(=O)c2cc(S(=O)(=O)N(C)C)ccc2N2CCCC2)cc1F	6	0	63*	21	2	54*	-6
O=[N+]([O-])/C=C/c1c(OCc2ccccc2)ccc2ccccc12	.	-1	.	-2	.	.	.
N#Cc1c(NCCN)nc(NCc2ccccc2)c2c1CCN(Cc1ccccc1)C2	.	1	.	14	.	.	.
CCN(CC)C(=O)c1cccc(-c2csc(C(C)(O)c3ccncc3)n2)c1 (stereo not given)	.	.	40*	.	.	30*	7
CCOC(=O)C(CC)Sc1nnc2c3cc(C)ccc3n(C)c2n1 (stereo not given)	8	2	30*	15	4	35*	-5
CC(C)(C)C(=O)CSc1ncnc2c1cnn2Cc1ccccc1	15	0	15	20	1	.	.
Cc1ccc(C)c(-n2c3nc(=O)n(C)c(=O)c-3cc3ccccc32)c1	-3	-1	-26	1	1	.	.
CCC(Nc1ccc(OC)cc1)C(=O)NN=Cc1ccc([N+](=O)[O-])cc1 (stereo not given)	0	.	.	.	1	.	.
CCCCn1c(=O)[nH]c(=O)c2c1nc(CN1C(=O)c3ccccc3S1(=O)=O)n2CCC	0	0	12	24	9	.	.
